According to PubChem BioAssay (Tox21):
Inconclusive results are not listed. Activity calls are given as the source filed them. Unless noted, calls come from the whole dose curve; as a rule, active = well fitted curve in the direction sought with a large enough effect in the repeat runs; inconclusive = weak or mixed curves; inactive = no such curve, though single readings can be large; an effect the other way counts as inactive or inconclusive.

Columns and labels:
[1] = qHTS assay to identify small molecule agonists of the peroxisome proliferator-activated receptor delta (PPARd) signaling pathway - cell viability counter screen (AID 743211); note: nearly all actives have a fitted effect of over 55% in size; note: potency is the fitted concentration of half-maximal effect
How it was run: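 Read-out: CellTiter-Glo luminescence, 30 min RT, measured in the same wells as the beta-lactamase reporter. Cells: GeneBLAzer PPAR delta UAS-bla HEK293H, 3000 cells/well, compound exposure 17 h at 37C.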

[2] = biological target: Peroxisome proliferator-activated receptor delta (Homo sapiens) (UniProt Q03181); assay: qHTS assay to identify small molecule agonists of the peroxisome proliferator-activated receptor delta (PPARd) signaling pathway (AID 743212; calls by dose curve)
Sequence of Peroxisome proliferator-activated receptor delta (Homo sapiens) (Q03181 whole entry, looked up): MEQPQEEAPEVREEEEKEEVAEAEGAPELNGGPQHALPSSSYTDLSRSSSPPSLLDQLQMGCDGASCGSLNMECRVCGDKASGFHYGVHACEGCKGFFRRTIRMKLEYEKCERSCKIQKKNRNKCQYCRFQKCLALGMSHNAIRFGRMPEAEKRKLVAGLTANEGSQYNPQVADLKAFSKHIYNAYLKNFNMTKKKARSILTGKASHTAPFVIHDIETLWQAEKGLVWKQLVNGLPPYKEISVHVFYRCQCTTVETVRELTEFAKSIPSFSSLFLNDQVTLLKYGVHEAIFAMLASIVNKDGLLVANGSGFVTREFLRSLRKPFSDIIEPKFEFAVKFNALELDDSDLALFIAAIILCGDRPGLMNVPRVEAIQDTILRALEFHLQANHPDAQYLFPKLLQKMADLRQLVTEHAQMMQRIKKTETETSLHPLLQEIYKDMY
How it was run: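 HEK293H PPARd-bla cells; 5 h preincubation 37 C/5% CO2; compound (DMSO) 37 C; LiveBLAzer B/G FRET substrate 2 h RT; fluorescence intensity.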

[3] = qHTS assay to identify small molecule antagonists of the peroxisome proliferator-activated receptor delta (PPARd) signaling pathway - cell viability counter screen (AID 743213); note: nearly all actives have a fitted effect of over 50% in size
How it was run: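 Agonist-stimulated (L165041, 300 nM final) HEK293H PPARd UAS-bla cells are exposed to compounds for 17 h at 37 C, and ATP-based luminescence (CellTiter-Glo) from the same wells reports cytotoxicity.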

[4] = biological target: Peroxisome proliferator-activated receptor delta (Homo sapiens) (UniProt Q03181); assay: qHTS assay to identify small molecule antagonists of the peroxisome proliferator-activated receptor delta (PPARd) signaling pathway (AID 743215; active = well fitted inhibition curve with a large enough effect in the signal ratio in the repeat runs, not every such curve was filed as active; the % refers to the signal ratio; note: series mostly up to about 62 µM)
How it was run: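 Read-out is beta-lactamase FRET fluorescence, measured 2 h after substrate addition at room temperature. Beforehand, UAS-bla HEK293H cells carrying the PPARd reporter were exposed to compounds with L165041 at 300 nM final for 17 h at 37 C.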

[5] = biological target: Bile acid receptor (Homo sapiens) (UniProt Q96RI1); assay: qHTS assay to identify small molecule antagonists of the farnesoid-X-receptor (FXR) signaling pathway (AID 743217; active = well fitted inhibition curve with a large enough effect in the signal ratio in the repeat runs, not every such curve was filed as active; the % refers to the signal ratio)
Sequence of Bile acid receptor (Homo sapiens) (Q96RI1 whole entry, looked up): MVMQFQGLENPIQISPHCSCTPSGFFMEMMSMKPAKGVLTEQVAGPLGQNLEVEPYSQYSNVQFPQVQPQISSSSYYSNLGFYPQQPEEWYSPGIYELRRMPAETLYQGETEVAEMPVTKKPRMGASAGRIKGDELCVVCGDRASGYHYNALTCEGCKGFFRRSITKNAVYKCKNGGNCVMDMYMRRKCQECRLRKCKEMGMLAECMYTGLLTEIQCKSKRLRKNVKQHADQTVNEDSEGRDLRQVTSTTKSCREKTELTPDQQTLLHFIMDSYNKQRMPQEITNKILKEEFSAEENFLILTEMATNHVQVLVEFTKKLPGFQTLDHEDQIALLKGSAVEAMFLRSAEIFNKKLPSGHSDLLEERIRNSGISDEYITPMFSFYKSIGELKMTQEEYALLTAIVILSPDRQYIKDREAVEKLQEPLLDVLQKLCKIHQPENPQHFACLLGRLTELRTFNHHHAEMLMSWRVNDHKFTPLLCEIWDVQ
How it was run: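 HEK 293T FXR-UAS-bla, 5000 cells/well; compound + CDCA 50 uM final; 16 h, 37 °C; B/G FRET substrate 2 h RT; fluorescence.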

[6] = qHTS assay to identify small molecule agonists of the farnesoid-X-receptor (FXR) signaling pathway - cell viability counter screen (AID 743218); note: nearly all actives have a fitted effect of over 45% in size; note: potency is the fitted concentration of half-maximal effect
How it was run: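 HEK 293T FXR-bla cells; 5 h pre-incubation, 16 h compound exposure at 37 C; LiveBLAzer substrate 2 h RT, then CellTiter-Glo 30 min RT, luminescence.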

[7] = biological target: Bile acid receptor (Homo sapiens) (UniProt Q96RI1); assay: qHTS assay to identify small molecule agonists of the farnesoid-X-receptor (FXR) signaling pathway (AID 743220; active = well fitted activation curve with a large enough effect in the signal ratio in the repeat runs, not every such curve was filed as active; the % refers to the signal ratio)
How it was run: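 Beta-lactamase reporter under UAS control in GeneBLAzer FXR HEK 293T cells (5000/well) measured with LiveBLAzer FRET substrate after 2 h at room temperature. Compound exposure lasted 16 h at 37C.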

[8] = qHTS assay to identify small molecule antagonists of the farnesoid-X-receptor (FXR) signaling pathway - cell viability counter screen (AID 743221; active = well fitted cell-killing curve with a large enough effect in the repeat runs, not every such curve was filed as active; note: nearly all actives have a fitted effect of over 50% in size)
How it was run: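 HEK 293T FXR-bla cells, 5 h pre-incubation; compound + CDCA 50 uM final, 16 h, 37 C; beta-lactamase FRET read first, then CellTiter-Glo luminescence, 30 min RT.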

[9] = biological target: Vitamin D3 receptor (Homo sapiens) (UniProt P11473); assay: qHTS assay to identify small molecule antagonists of the vitamin D receptor (VDR) signaling pathway (AID 743223; active = well fitted inhibition curve with a large enough effect in the signal ratio in the repeat runs, not every such curve was filed as active; the % refers to the signal ratio)
Sequence of Vitamin D3 receptor (Homo sapiens) (P11473 whole entry, looked up): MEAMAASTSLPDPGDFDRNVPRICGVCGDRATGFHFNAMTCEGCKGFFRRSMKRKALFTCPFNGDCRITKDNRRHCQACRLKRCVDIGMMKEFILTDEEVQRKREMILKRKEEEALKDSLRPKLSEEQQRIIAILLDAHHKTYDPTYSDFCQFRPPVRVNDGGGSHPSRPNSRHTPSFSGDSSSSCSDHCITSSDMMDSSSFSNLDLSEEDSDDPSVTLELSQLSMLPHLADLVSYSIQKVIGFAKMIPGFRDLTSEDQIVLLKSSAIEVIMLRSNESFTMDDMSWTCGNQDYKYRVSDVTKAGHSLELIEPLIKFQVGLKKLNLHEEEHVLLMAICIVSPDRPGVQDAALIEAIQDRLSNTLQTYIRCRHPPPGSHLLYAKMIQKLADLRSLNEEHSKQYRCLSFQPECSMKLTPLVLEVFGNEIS
How it was run: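 Beta-lactamase reporter read-out: FRET substrate fluorescence after 2 h at room temperature, following 16 h exposure of VDR-bla cells to test compound plus 3 nM (final) 1alpha,25-dihydroxyvitamin D3 agonist at 37C.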

[10] = qHTS assay to identify small molecule agonists of the vitamin D receptor (VDR) signaling pathway - cell viability counter screen (AID 743224); note: series mostly up to about 63 µM; nearly all actives have a fitted effect of over 50% in size
How it was run: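 Luminescence from CellTiter-Glo, read after 30 min at room temperature, reports viability of VDR-bla cells treated with compounds for 16 h at 37C in the wells used for the beta-lactamase FRET read.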

[11] = qHTS assay to identify small molecule agonists of the NFkB signaling pathway (AID 1159509; active = well fitted curve in the direction sought with a large enough effect in the signal ratio in the repeat runs, not every such curve was filed as active; the % refers to the signal ratio; note: series mostly up to about 61 µM)
How it was run: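 NFkB-bla ME-180 cells carry a beta-lactamase reporter under an NF-kB response element. They were plated overnight, then exposed to compounds for 5 h at 37 C. Read-out is LiveBLAzer FRET after 1.5 hr at room temperature (405 nm excitation; 460/530 nm emission).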

[12] = qHTS assay to identify small molecule agonists of the NFkB signaling pathway - cell viability counter screen (AID 1159515; calls by dose curve; note: series mostly up to about 61 µM; nearly all actives have a fitted effect of over 55% in size)
How it was run: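 Luminescence from CellTiter-Glo (30 min, room temperature) gives viability, measured in the same wells as the beta-lactamase reporter read. Cells were NFkB-bla ME-180, 2,000 per well, treated 5 hr with compounds.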

[13] = qHTS assay to identify small molecule agonists of the endoplasmic reticulum stress response signaling pathway (AID 1159516; active = well fitted activation curve with a large enough effect in the signal ratio in the repeat runs, not every such curve was filed as active; the % refers to the signal ratio)
How it was run: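 Read-out is beta-lactamase cleavage of a FRET substrate (405 nm excitation; 460 and 530 nm emissions) in ESRE-bla HeLa cells after a 5 hr compound exposure at 37 C. Substrate incubation ran 2 hr at room temperature.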

[14] = qHTS assay to identify small molecule antagonists of the retinoid-related orphan receptor gamma (ROR-gamma) signaling pathway - cell viability counter screen (AID 1159520); note: nearly all actives have a fitted effect of over 50% in size
How it was run: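 Cytotoxicity was read from cellular ATP (CellTiter-Glo luminescence) after 16 hr at 37 C with 1 uM doxycycline induction. The inducer was added 2 hr after compound transfer to Tet-on ROR gamma CHO cells.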

[15] = biological target: Nuclear receptor ROR-gamma (Homo sapiens) (UniProt P51449); assay: qHTS assay to identify small molecule antagonists of the retinoid-related orphan receptor gamma (ROR-gamma) signaling pathway (AID 1159521)
How it was run: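 Luminescence readout (ONE-Glo, 30 min RT) after 16 h doxycycline induction; loss of signal scored as antagonism. CHO cells with TET-inducible RORγ and RORE-LUC reporter; compounds added 2 h before 1 uM final doxycycline.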

[16] = qHTS assay to identify small molecule agonists of the AP-1 signaling pathway - cell viability counter screen (AID 1159525; calls by dose curve; note: nearly all actives have a fitted effect of over 55% in size)
How it was run: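 Luminescent ATP readout (Cell Titer Glo, 30 min RT), normalised to DMSO and tetra n-octyl ammonium bromide controls. Cells were ME-180 AP-1-bla in 0.5% dialyzed FBS Opti-MEM, with a 5 h, 37 °C compound exposure.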

[17] = qHTS assay to identify small molecule agonists of the AP-1 signaling pathway (AID 1159526; calls by dose curve)
[18] = biological target: Vitamin D3 receptor (Homo sapiens) (UniProt P11473); assay: qHTS assay to identify small molecule agonists of the vitamin D receptor (VDR) signaling pathway (AID 743222; calls by dose curve)
How it was run: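 VDR-bla cells, 2,000/well; 4 h preincubation 37C; cpd (DMSO) 16 h; LiveBLAzer B/G substrate 2 h RT; fluorescence intensity read.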

[19] = qHTS assay to identify small molecule antagonists of the vitamin D receptor (VDR) signaling pathway - cell viability counter screen (AID 743225); note: nearly all actives have a fitted effect of over 50% in size
How it was run: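 Viability counter screen run in the same wells as the beta-lactamase reporter assay: HEK 293T VDR-UAS-bla cells, 16 h compound exposure at 37C with 3 nM (final) 1-alpha,25-dihydroxyvitamin D3. CellTiter-Glo luminescence, 30 min, room temperature.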

[20] = qHTS assay to identify small molecule agonists of the endoplasmic reticulum stress response signaling pathway - cell viability counter screen (AID 1159517; calls by dose curve)
How it was run: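 HeLa cells carrying an ESRE-driven beta-lactamase reporter receive compound for 5 hr at 37 C. Cell viability is then gauged with CellTiter-Glo by luminescence, 30 min at room temperature.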

Measured: Potency

Cc1nc2ccccn2c(=O)c1CCN1CCC(C(=O)c2ccc(F)cc2)CC1
inactive: [1] | [2] | [3] | [4] | [5] | [6] | [7] | [8] | [9] | [10] | [11] | [12] | [13] | [14] | [15] | [16] | [17]

Cc1cc(O)c(C(C)C)cc1Cl
inactive: [1] | [2] | [3] | [4] | [5] | [6] | [7] | [8] | [18] | [9] | [10] | [19] | [11] | [12] | [13] | [14] | [15] | [16]

O=C(/C=C/c1ccccc1)OCCCc1ccccc1
inactive: [1] | [3] | [4] | [8] | [18] | [9] | [10] | [19] | [11] | [12] | [13] | [14] | [15] | [17]

CC(=N\O)/C(C)=N/O
inactive: [1] | [2] | [3] | [18] | [9] | [10] | [11] | [12] | [13] | [20] | [16] | [17]

CCCCC/C(=C\c1ccccc1)CO
inactive: [1] | [2] | [5] | [6] | [7] | [8] | [18] | [9] | [11] | [12] | [13] | [20] | [15]

CC1=C(/C=C/C(C)=C\C=C\C(C)=C\C(=O)O)C(C)(C)CCC1
inactive: [1] | [3] | [6] | [8] | [18] | [9] | [10] | [11] | [12] | [13] | [20] | [16] | [17]

CCCCCCCCCCCC[N+](C)(C)CCCS(=O)(=O)[O-]
inactive: [2] | [4] | [6] | [8] | [18] | [19] | [11] | [12] | [13] | [20] | [15] | [17]

O=Cc1c(Cl)cccc1Cl
inactive: [1] | [3] | [4] | [6] | [8] | [18] | [9] | [10] | [19] | [11] | [12] | [13] | [20] | [16] | [17]

CCCCC(CC)CNCC(CC)CCCC (stereo not drawn)
inactive: [1] | [3] | [4] | [5] | [6] | [7] | [8] | [18] | [9] | [10] | [19] | [11] | [12] | [13] | [14] | [15] | [16] | [17]

Cc1c(C(=O)NN2CCCCC2)nn(-c2ccc(Cl)cc2Cl)c1-c1ccc(Cl)cc1
active: [1] 23.7 µM | [6] 33.5 µM
inactive: [7] | [11] | [12] | [13] | [20] | [16] | [17]

CCC(=O)OC/C=C/c1ccccc1
inactive: [1] | [2] | [3] | [4] | [5] | [6] | [7] | [8] | [18] | [9] | [10] | [19] | [11] | [12] | [13] | [14] | [15] | [16] | [17]

COc1ccccc1N=Nc1c(S(=O)(=O)O)cc2cc(S(=O)(=O)O)cc(NC(C)=O)c2c1O
inactive: [1] | [3] | [6] | [8] | [18] | [9] | [10] | [19] | [11] | [12] | [13] | [20] | [16] | [17]

COC(=O)c1cc(S(N)(=O)=O)ccc1OC
inactive: [1] | [3] | [5] | [6] | [7] | [8] | [18] | [9] | [10] | [19] | [11] | [12] | [13] | [14] | [15] | [16] | [17]

C=CC(C)(C)CC(=O)OC
inactive: [1] | [2] | [3] | [4] | [5] | [6] | [7] | [8] | [18] | [9] | [10] | [19] | [11] | [12] | [13] | [20] | [16] | [17]

CCCCCCCCCCCC[N+](C)(C)CC(=O)[O-]
active: [1] 15.5 µM
inactive: [4] | [5] | [7] | [18] | [9] | [11] | [12] | [13] | [20] | [15] | [17]

CO[C@H]1O[C@H](CO)[C@@H](O)[C@H](O)[C@H]1O
inactive: [1] | [2] | [3] | [4] | [5] | [6] | [7] | [8] | [18] | [9] | [10] | [19] | [11] | [12] | [13] | [14] | [15] | [16] | [17]

CCN(CC)CCNC(=O)c1ccc(NC(C)=O)cc1
inactive: [1] | [2] | [3] | [4] | [5] | [6] | [7] | [8] | [18] | [10] | [19] | [11] | [12] | [13] | [14] | [15] | [16] | [17]
